Results filed as inconclusive are left out. Activity calls are given as the source filed them. Calls follow the shape of the dose curve; as a rule, active = well fitted curve in the direction sought with a large enough effect; inconclusive = small, poorly fitted or top-dose-only effect, or another doubt; inactive = no such curve, though single readings can be large; an effect the other way counts as inactive or inconclusive.
Key:
[1] = OV-KATE Cancer Cell Toxicity qHTS against the NCATS CANVASS Library (AID 1347345)
Method in brief: (§1)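 Cells were seeded at 1000 per well, allowed 4 h at 37 degrees C/5% CO2, then pin-treated with an 11-point compound series. After 72 h, viability was read as CellTiter-Glo luminescence following 15min at room temperature.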

[2] = A2780 Cisplatin Sensitive Ovarian Cancer Cell Toxicity qHTS against the NCATS CANVASS Library (AID 1347353); also: nearly all actives have a fitted effect of over 60% in size; also: potency is read from the fitted curve at half-maximal effect
Method in brief: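 Cells are plated at 750 per well and rest for 4 hours. Compounds are added across eleven concentrations, and incubated 72 hours before ATP is quantified by luminescence.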

[3] = KB-8-5-11 Cancer Cell Toxicity qHTS against the NCATS CANVASS Library (AID 1347364); also: nearly all actives have a fitted effect of over 75% in size; also: potency is read from the fitted curve at half-maximal effect
Method in brief: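 Terse: KB-8-5-11, 500 cells/well, 72 hr, 37C/5% CO2, 11-pt titration, CellTiter-Glo readout; confirmatory runs ± 1uM tariquidar in medium.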

[4] = target: Nuclear receptor subfamily 1 group I member 3 (Homo sapiens) (UniProt Q14994); assay: qHTS for Constitutive Androstane Receptor (CAR) Agonist screened against the NCATS CANVASS Library (AID 1347373);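 also: every well also contained 1.5 µM PK11195 alongside the test compound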; also: potency is read from the fitted curve at half-maximal effect
Method in brief: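 Cells were plated and allowed to attach for 4hr, then dosed with compound in an 11-point series alongside 1.5uM PK11195. After 24hr at 37C, viability was measured fluorometrically and CAR-driven CYP2B6 reporter luminescence was recorded.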

[5] = qHTS for Hypoxia signaling pathway (HIF-1) agonists against the NCATS CANVASS Library (AID 1347375)
Method in brief: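 Cells plated and rested 5 h, compounds pinned in DMSO across 11 concentrations, incubated 17 h at 37C, loaded with CCF4-AM for 2 h, fluorescence read at 460 and 530 nm, then CellTiter-Glo luminescence measured for viability and normalization.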

[6] = Cytotoxicity qHTS for assessment of Hepg2 cells membrane integrity screened against the NCATS CANVASS Library (AID 1347387)
Method in brief: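 Cells were seeded at 2000 per well and left overnight to attach. Compounds were pin-transferred to give 0.59 nM - 46 uM in an 11-point series and incubated 5 hr at 37C. CytoTox-ONE reagent was added and, after 10 min at room temperature, fluorescence (ex 560, em 590 nm) was read.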

[7] = qHTS for Activators of p53 Stress Response Pathway screened against the NCATS CANVASS Library (AID 1347388); also: potency is read from the fitted curve at half-maximal effect
Method in brief: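 p53RE-bla HCT-116 cells (4000/well) were pre-incubated for 5 h, then treated with compound (11 points) for 16 h at 37C. After 2 h with CCF4, the 460/530 nm ratio gave reporter activation; CellTiter-Glo measured viability.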

[8] = qHTS for activators of Nrf2/ARE signaling pathway screened against the NCATS CANVASS Library (AID 1347391); also: nearly all actives have a fitted effect of over 60% in size; also: potency is read from the fitted curve at half-maximal effect
Method in brief: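 Beta-lactamase reporter signal, read as 460 and 530 nm emission under 405 nm excitation after 2 h CCF4 loading, reflected ARE activation in HepG2 cells treated 16 h with an 11-point series.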

[9] = qHTS for activators of dead-cell proteases activity screened against the NCATS CANVASS Library (AID 1347392);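 also: luminescence from protease leaking out of membrane-damaged cells cleaving impermeant substrate; rising signal means more cytotoxicity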
Method in brief: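 HepG2, 2000 cells/well, 18 h attach; cpd 11-pt, 5 h 37C 5% CO2; CytoTox-Glo (AAF-aminoluciferin) 15 min RT; luminescence read.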

[10] = qHTS for inhibitors of ER calcium dysfunction: SERCaMP assay screened against the NCATS CANVASS Library (AID 1347393); also: nearly all actives have a fitted effect of over 40% in size; also: potency is read from the fitted curve at half-maximal effect
Method in brief: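 SH-SY5Y GLuc-SERCaMP, 1000 cells/well, 4 h attach; cpd 16 h, 37C/5% CO2; thapsigargin (added as 6x 600 nM) 4 h; coelenterazine; luminescence. Reduced reporter release = ER Ca stabilization.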

[11] = HEK-293 Cancer Cell Toxicity qHTS against the NCATS CANVASS Library (AID 1347355); also: nearly all actives have a fitted effect of over 65% in size; also: potency is read from the fitted curve at half-maximal effect
Method in brief: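 First, 1000 cells go into each well and rest for 4 hours. Next, an 11-point dilution range is pinned in. Plates then incubate 72 hours before CellTiter-Glo addition and luminescence reading.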

[12] = HEK293 24hr Apoptosis Induction qHTS against the NCATS CANVASS Library (AID 1347359)
Method in brief: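 HEK293 cells, 500 per well, exposed to an 11-point compound series for 24 hours at 37 degrees C. Caspase 3/7 activity read by Caspase-Glo luminescence (DEVD substrate) after 15 min at room temperature.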

[13] = qHTS for ATAD5 Antagonist screened against the NCATS CANVASS Library (AID 1347370); also: nearly all actives have a fitted effect of over 65% in size; also: potency is read from the fitted curve at half-maximal effect
Method in brief: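 Compounds (11-point) co-dosed with 10 µM 5-FUrd for 16 h at 37 °C onto HEK293T-ATAD5 luciferase reporter cells. Viability measured by CellTiter-Fluor fluorescence, then ATAD5 reporter signal by luminescence.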

[14] = qHTS assay for small molecule disruptors of mitochondrial membrane potential screened against the NCATS CANVASS Library (AID 1347389); also: series mostly up to about 46 µM; nearly all actives have a fitted effect of over 60% in size
Method in brief: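 Mitochondrial depolarization in HepG2 cells is scored as a falling aggregate-to-monomer fluorescence ratio after 1 hr compound exposure and 30 min staining with Mito-MPS dye at 37C, each compound tested as an 11-point titration.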

[15] = Secretion counterscreen for inhibitors of the SERCaMP assay screened against the NCATS CANVASS Library (AID 1347390);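 also: light from luciferase secreted into medium read as a measure of general secretion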; also: potency is read from the fitted curve at half-maximal effect
Method in brief: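 SH-SY5Y cells with constitutively secreted GLuc reporter, 1000 cells/well, treated 20 h at 37C with compounds at 0.001 - 77 uM final; secreted luciferase read as luminescence after coelenterazine; Brefeldin A as positive control.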

[16] = SW1088 Cancer Cell Toxicity qHTS against the NCATS CANVASS Library (AID 1347350); also: nearly all actives have a fitted effect of over 75% in size
Method in brief: as §1

[17] = KB-3-1 Cancer Cell Toxicity qHTS against the NCATS CANVASS Library (AID 1347366); also: nearly all actives have a fitted effect of over 75% in size; also: potency is read from the fitted curve at half-maximal effect
Method in brief: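 KB-3-1 cells (500/well) in DMEM with 10% FBS were exposed to compounds for 72 h at 37C. Viability was read by CellTiter-Glo luminescence.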

[18] = G06 Cancer Cell Toxicity qHTS against the NCATS CANVASS Library (AID 1347368); also: nearly all actives have a fitted effect of over 60% in size; also: potency is read from the fitted curve at half-maximal effect
Method in brief: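 Cells were plated at 500 per well, then compounds were added over an 11-point range. After 72 hr at 37C, CellTiterGlo was added and luminescence measured as ATP content.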

[19] = qHTS for Hypoxia signaling pathway (HIF-1) antagonists against the NCATS CANVASS Library (AID 1347374); also: nearly all actives have a fitted effect of over 60% in size; also: potency is read from the fitted curve at half-maximal effect
Method in brief: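 Antagonism scored as loss of CoCl2-driven (60 uM stock added) HRE beta-lactamase signal, read by CCF4 FRET at 460/530 nm. Compounds were tested in an 11-point series on ME-180 reporter cells for 17 hrs at 37C, with parallel CellTiter-Glo cytotoxicity.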

[20] = NCATS anti-infectives library activity on HEK293 viability as a counter-qHTS vs the C. elegans viability qHTS (AID 1745854);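 also: HEK293 cells exposed to compounds for 24 hr before the viability read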; also: potency is read from the fitted curve at half-maximal effect
Method in brief: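 Counter-screen for cytotoxicity: HEK293, 24 hr, 37C, compounds up to 41.7 uM final (a dilution series, 1:5). Readout CellTiter-Glo luminescence, 10 min RT. Digitonin control, 83.3 uM final.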

Measured: Potency

Chain of Nuclear receptor subfamily 1 group I member 3 (Homo sapiens) (Q14994 whole entry, looked up): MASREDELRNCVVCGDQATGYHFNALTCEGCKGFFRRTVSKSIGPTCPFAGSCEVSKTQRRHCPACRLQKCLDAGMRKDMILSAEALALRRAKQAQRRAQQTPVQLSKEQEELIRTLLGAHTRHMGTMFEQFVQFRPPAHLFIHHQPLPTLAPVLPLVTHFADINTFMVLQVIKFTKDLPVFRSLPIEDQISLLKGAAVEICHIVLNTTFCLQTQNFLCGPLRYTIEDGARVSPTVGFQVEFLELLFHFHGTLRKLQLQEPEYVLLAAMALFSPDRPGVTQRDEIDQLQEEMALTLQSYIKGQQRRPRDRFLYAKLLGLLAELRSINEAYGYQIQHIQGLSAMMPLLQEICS

COc1ccc([C@@H]2c3cc4c(cc3C[C@H](C)C2C)OCO4)cc1OC (some centres undefined)
inactive: [1] | [4] | [5] | [6] | [8] | [9] | [10]
active: [2] 10.5 µM | [3] 3.72 µM | [7] 7.41 µM

C=C1C[C@H]2O[C@@H]3[C@@H]4[C@H](CC[C@@](C)(O)[C@@H]42)[C@H](C)COC3(C)[C@@H](OC(=O)CCCCCCC)C[C@H]1O (some centres undefined)
active: [11] 23.5 µM | [8] 20.9 µM
inactive: [12] | [13] | [4] | [5] | [6] | [7] | [14] | [15] | [9]

CC1=C[C@H]2[C@H]3C(=O)C(c4ccc(O)cc4)=C[C@@]3(c3ccc(O)cc3)[C@@H]1C(=O)[C@]2(C)O
active: [2] 0.418 µM | [11] 0.235 µM | [3] 3.72 µM | [17] 0.332 µM | [18] 0.235 µM | [7] 0.331 µM
not listed: [5] | [6] | [8] | [15] | [20]
inactive: all other assays above

C=C[C@]1(C)CC[C@@H]([C@H](C)C(=O)/C=C/C(C)(C)O)O1
active: [8] 16.6 µM
not listed: [2] | [4] | [6] | [10] | [11] | [13] | [18] | [20]
inactive: all other assays above

C/C(=C\[C@H](C)C(=O)/C=C/CC1CC(=O)NC(=O)C1)[C@@H]1OC(=O)CCCC/C=C/[C@H](O)[C@@H](O)[C@@H]1C
active: [2] 10.5 µM | [11] 23.5 µM | [18] 5.9 µM | [13] 23.4 µM | [19] 11.8 µM | [8] 4.67 µM | [10] 19.3 µM
not listed: [1] | [9] | [17] | [20]
inactive: all other assays above

O[C@H]1C=C2[C@H]3CN(Cc4cc5c(cc43)OCO5)[C@H]2C[C@@H]1O
active: [2] 9.35 µM | [11] 5.26 µM | [3] 10.5 µM | [17] 13.2 µM | [18] 6.62 µM | [19] 13.3 µM | [15] 38.4 µM
not listed: [1] | [6] | [13] | [20]
inactive: all other assays above

CN1CCc2cc3c(c4c2C1(C)C(=O)c1cc(O)ccc1-4)OCO3 (centres undefined)
inactive: [16] | [12] | [5] | [7] | [14] | [8]
active: [11] 18.7 µM | [3] 23.5 µM | [18] 1.18 µM | [13] 13.2 µM | [19] 13.3 µM | [10] 19.3 µM

C/C=C/c1cc2c(c(=O)o1)C(=O)[C@@H](O)[C@H](C)O2
inactive: [12] | [17] | [4] | [5] | [6] | [14]
active: [2] 2.35 µM | [11] 9.35 µM | [18] 5.26 µM | [19] 14.9 µM | [7] 37.1 µM | [15] 34.3 µM | [8] 4.67 µM

C/C(=C\[C@@H](C)CC/C=C/CC/C=C/C(=O)O)[C@H](O)[C@H](C)C(=O)CCCC1CC(=O)NC(=O)C1
not listed: [5] | [9] | [18] | [20]
inactive: all other assays above

COc1cc2c(cc1OC)[C@@H](c1ccc3c(c1)OCO3)C(C)[C@@H](C)C2=O (some centres undefined)
active: [13] 11.7 µM | [4] 9.33 µM | [10] 34.3 µM
inactive: [1] | [12] | [17] | [19] | [5] | [6] | [7] | [14] | [15]

CC1=C(C)C(=O)OC(C(C)C2(O)CCC3C4C5OC5C5(O)CC=CC(=O)C5(C)C4CCC32C)C1 (centres undefined)
active: [18] 23.5 µM | [8] 18.6 µM
inactive: [1] | [16] | [3] | [17] | [13] | [19] | [5] | [6] | [7] | [14]

COc1ccc([C@@H]2c3cc4c(cc3C(=O)[C@H](C)C2C)OCO4)cc1OC (some centres undefined)
active: [11] 18.7 µM | [3] 16.6 µM | [13] 16.6 µM | [7] 11.7 µM
not listed: [2] | [8] | [17] | [20]
inactive: all other assays above

C=C[C@@](C)(O)CC[C@@H]1[C@@]2(C)CCCC(C)(C)[C@@H]2CC[C@@]1(C)O
not listed: [3] | [5] | [10] | [11] | [15] | [16] | [20]
inactive: all other assays above

C=CC(=O)N1CC/C(=C\c2ccc(F)c([N+](=O)[O-])c2)C(=O)/C(=C/c2ccc(F)c([N+](=O)[O-])c2)C1
active: [20] 1.78 µM

Cc1c(-c2cnccn2)ssc1=S
inactive: [20]

CC(=O)N1c2ccc(-c3ccc(C(=O)O)cc3)cc2[C@H](Nc2ccc(Cl)cc2)C[C@@H]1C
inactive: [20]

CN1C(N)=N[C@](C)(c2cc(NC(=O)c3ccc(F)cn3)ccc2F)CS1(=O)=O
inactive: [20]

CC(C)=CCC[C@](C)(O[C@@H]1O[C@H](CO[C@@H]2O[C@H](CO)[C@@H](O)[C@H](O)[C@H]2O)[C@@H](O)[C@H](O)[C@H]1O)[C@H]1CC[C@]2(C)[C@@H]1[C@H](O)C[C@@H]1[C@@]3(C)CC[C@H](O[C@@H]4O[C@H](CO)[C@@H](O)[C@H](O)[C@H]4O[C@@H]4O[C@H](CO)[C@@H](O)[C@H](O)[C@H]4O)C(C)(C)[C@@H]3CC[C@]12C
inactive: [20]

CNC(=O)[C@@H](NC(=O)[C@H](CC(C)C)[C@H](O)C(=O)NO)C(C)(C)C
inactive: [20]

COC(=O)C1=C(C)NC(c2ncc(F)cc2F)=N[C@H]1c1ccc(F)cc1Cl
inactive: [20]

COc1ccc(C(=O)N2CCN(c3ccc4c(c3)CCC(=O)N4)CC2)cc1OC
inactive: [20]

c1ccc(CNCc2ccc(CN3CCCNCCNCCCNCC3)cc2)nc1
inactive: [20]

CC(=O)O/N=C1\C(=O)N(Cc2cc(Cl)ccc2Cl)c2ccc(Cl)cc21
inactive: [20]

Cn1cc(/C=C/C(=O)c2cccc(F)c2)cc1/C=C/C(=O)NO
inactive: [20]

O=c1[nH]nc2c3c(cccc13)NC(CN1Cc3ccccc3C1)=N2
inactive: [20]

COC[C@@H](c1ccc(C(F)(F)F)cc1)N1CCN(C2(C)CCN(C(=O)c3c(C)ncnc3C)CC2)C[C@@H]1C
inactive: [20]

Cc1ccc(-c2ccc(C)cn2)nc1
inactive: [20]

COc1ccnc2[nH]cc(C(=O)C(=O)N3CCN(C(=O)c4ccccc4)C[C@H]3C)c12
inactive: [20]

Cc1c(-c2ccc(-c3ccccc3F)cc2)nc2ccc(F)cc2c1C(=O)O
inactive: [20]

C[C@]12CCC3[C@@H](CC[C@H]4NC(=O)C=C[C@]34C)[C@@H]1CC[C@@H]2C(=O)Nc1cc(C(F)(F)F)ccc1C(F)(F)F (some centres undefined)
inactive: [20]

NC1=N[C@@]2(c3cc(NC(=O)c4ccc(F)cn4)ccc3F)COC[C@H]2CS1
inactive: [20]

Cc1cccc(/C=N/Nc2cc(N3CCOCC3)nc(OCCc3ccccn3)n2)c1
inactive: [20]

CC#Cc1cncc(-c2ccc3c(c2)[C@@]2(N=C(C)C(N)=N2)C2(CCC(OC)CC2)C3)c1 (some centres undefined)
inactive: [20]

Source: PubChem BioAssay (NCATS)
